From PubChem BioAssay
Hits are enriched below; roughly 2.8% of the tested compounds scored in any of these assays.
PI5P4Ka inh: blocks human PI5P4K alpha kinase activity | P48426 | PI5P4Kalpha enzyme, ADP-Glo luminescence, 60 min; stronger effect = lower value | max response, % | hit rate 1.2% among 330,000 | AID 652105; active means max response of -50% or lower; inconclusive means between -30% and -50%; inactive means -30% or higher; further: value at the top dose of about 77 µM
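Luminescence from ADP-Glo served as readout of PI5P4Kalpha activity in a qHTS format. Reaction: enzyme, substrate, compound, ATP at 5 microM final, 60 min at RT.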
POLH inh: inhibitors of human DNA polymerase eta | Q9Y253 | AID 588591 | Potency, µM (top dose mostly 114 µM), most hits filed as inhibitors | hit rate 1.2% among 390,000 | recombinant Pol eta, fluorescent DNA replication assay
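Pol eta (10 nM) was preincubated with compounds for 15 min at room temperature, after which fluorescent replication substrate (50 nM final) was added to start the reaction. Fluorescence was read kinetically at 0 and 10 min.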
POLK inh: blocks human DNA polymerase kappa activity | Q9UBT6 | purified Pol kappa, fluorescent DNA synthesis assay, 10 min | Potency, µM (titrated, usually from 107 µM), hits mostly inhibitors | hit rate 0.53% among 400,000 | AID 588579
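Activity was followed as the change in fluorescence between reads at 0 and 10 min after starting the reaction with 50 nM substrate. Beforehand, 10 nM polymerase had been preincubated with compound for 15 min at room temperature.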
POLI inh: blocks human DNA polymerase iota activity; Potency, µM (titrated, usually from 115 µM), actives largely listed as inhibitors; Pol iota fluorescent replication assay, 10 min; Q9UNA4; hit rate 1% among 390,000; AID 588590
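Fluorescent replication assay read twice, at 0 min and 10 min after adding 50 nM (final) substrate. Enzyme (10 nM) and compounds were first incubated 15 min at room temperature; enzyme-free buffer wells were negative controls.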
WRN helicase inh: inhibitors of human WRN helicase | Potency, µM (titrated, usually from 114 µM), actives largely listed as inhibitors | WRN helicase unwinding, fluorescent forked duplex, kinetic | Q14191 | hit rate 0.46% among 360,000; further: nearly all actives have a fitted effect of over 55% in size
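Screening of the MLSMR collection measured strand separation of a quenched forked DNA duplex (100 nM) by 20 nM WRN with 2 mM ATP, all final. Compounds were preincubated with enzyme 15 min at room temperature.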
POLB inh: inhibitors of human DNA polymerase beta. P06746. Pol beta primer extension/strand displacement, fluorescence kinetic. Potency, µM (doses to about 114 µM), actives largely listed as inhibitors. hit rate 1.3% among 340,000. AID 485314
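Curves were derived by four-parameter Hill fits of normalized qHTS data. The kinetic fluorescent primer-extension read was taken at 0 and 10 min after 50 nM substrate, following a 15 min room-temperature preincubation of 10 nM enzyme with compounds.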
ADP-Glo counter: counter-screen for PI5P4K inhibitors: ADP-Glo detection interference, no enzyme. shares compounds with PI5P4Ka inh. ADP-Glo detection counter-screen, luciferase luminescence, no enzyme. Potency, µM (highest dose often 76.9 µM), most hits filed as inhibitors. 1,100 tested, under 10 active. AID 743285
Of the large screens only hits and unclear results are named; the others gave an inactive call (follow-up assays come after a bar, where shown). Unless noted, the call rests on the fitted dose curve; in most records, active means well fitted curve in the direction sought with a large enough effect; inconclusive means small, poorly fitted or top-dose-only effect, or another doubt; inactive means no such curve, though single readings can be large; an effect the other way counts as inactive or inconclusive.

C1=C(c2ccc(-c3ccccc3)cc2)Nc2ncnn2C1c1ccco1 (stereo unspecified)	PI5P4Ka inh -56, POLH inh inconclusive, POLI inh inconclusive | ADP-Glo counter inactive
CC(C)(C(=O)N1CCC1(C)C(=O)NS(=O)(=O)c1ccc(C#N)cc1)c1ccccc1 (stereo unspecified)	none (no result: POLH inh, POLK inh, POLI inh, POLB inh) | ADP-Glo counter inactive
CC(=O)Nc1cccc2ccc(O)cc12	PI5P4Ka inh -61.8, POLI inh inconclusive (no result: POLB inh) | ADP-Glo counter inactive
Cc1cc(C)nc(NS(=O)(=O)c2ccc(N/C=C\C(=O)c3ccc(Cl)cc3)cc2)n1	POLI inh inconclusive, POLB inh inconclusive (no result: PI5P4Ka inh)
CCCCC1Cc2[nH][nH]c(=O)c2C(c2ccc(F)cc2)O1 (stereo unspecified)	PI5P4Ka inh -51 (no result: POLH inh, POLK inh, POLI inh, POLB inh) | ADP-Glo counter inactive
O=C(Nc1ccccc1Cl)c1ccc2nccnc2c1	POLH inh inconclusive, POLK inh inconclusive, POLI inh inconclusive | ADP-Glo counter inactive
O=C(Cn1cc(COc2ccc(Br)cc2[N+](=O)[O-])nn1)c1ccc(O)cc1	PI5P4Ka inh -57, POLI inh 4.5µM (no result: POLB inh) | ADP-Glo counter inactive
N#CC1=C2SCN(c3ccc(F)cc3)CN2C(=O)CC1c1cccc(F)c1 (stereo unspecified)	PI5P4Ka inh -59 | ADP-Glo counter inactive
